Screening results (PubChem)
The full list was thinned out, with hits kept by preference.
KDM5B inh: inhibitors of human KDM5B histone demethylase | Potency, µM (highest dose often 57.7 µM), usual class: inhibitors | 220,000 tested, 2.6% active | KDM5B demethylase, FDH-coupled NADH fluorescence (FDH is formaldehyde dehydrogenase) | AID 1347165 | Q9UGL1; active = well fitted inhibition curve with a large enough effect; also: 0% is about no effect; nearly all actives have a fitted effect of over 70% in size
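qHTS format, multiple compound concentrations. Buffer 50 mM HEPES pH 7.5/0.01% Tween-20; 200 nM KDM5BΔAP final; 10 min compound preincubation; substrate-mix levels 12.5 µM peptide, 25 µM α-KG, 0.25 mM NAD⁺; 30 min RT; ΔRFU.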
* = called active by the depositor; i = inactive; ! = repeats disagree. Potency is read from the fitted curve at half-maximal effect.

SMILES	KDM5B inh
Cc1ccc(C)c(NC(=O)CC(C)(C)CC(=O)O)c1	i
Cc1ccc(-c2nnn(Cc3csc(-c4ccc(C)cc4)n3)n2)cc1	i
O=C(NCCOc1cccnc1)c1cn(Cc2cccc(C(F)(F)F)c2)nn1	i
COC(=O)c1sc(N)c(C#N)c1C	i
O=C(C[C@@H]1CCNC[C@@H]1Cc1cc(-c2ccc(F)cc2)on1)NCc1ccc(F)cc1	i
O=C(Cc1c[nH]c2ccccc12)N[C@H](Cc1ccccn1)C1CC(O)C1 (stereo partly specified)	i
COc1ccc(-c2nc3cc(C)ccc3cc2CN2CCCC(O)C2)cc1OC (stereo unspecified)	i
C=CCOc1cc(C)c2c(c1C)[C@H](O)C([C@H](C)C(=O)NCCOC)CC2 (stereo partly specified)	i
CC(C)(CNC(=O)c1cccc2ccccc12)CNC(=O)c1cccc2ccccc12	i
Cn1c(=O)c2c(nc(N3CCCCCC3)n2CCCc2ccccc2)n(C)c1=O	i
COc1ccc(NC(=O)COc2cccc(-c3nnc4n3CCCC4)c2)cc1	i
COc1ccc(CCC(=O)N2CCC[C@H]2c2nc(-c3ccc(OC)cc3)no2)cc1	i
Cc1cccc(NC(=O)COc2ncnc3ccccc23)c1	i
Cc1ccccc1-n1nc(C)c(CCC(=O)NC(C)C)c1Oc1ccccc1	i
CCCCCSc1nc2c(c(=O)[nH]c(=O)n2C)n1Cc1ccc(Cl)cc1	i
COc1ccc(NC(=O)N2CCCC(Cn3cnc4cccnc43)C2)c(C)c1 (stereo unspecified)	i
Cc1nnc(-c2cc(-c3cnn(C)c3)ccn2)n1C1CCCCC1	i
N#Cc1cccc(C(=O)N2CCCCCCNC(=O)[C@@H]3C[C@@H](c4nc(Cc5ccccc5)no4)C[C@@H]32)c1	i
CNS(=O)(=O)c1ccc(C(=O)NCC2(c3ccccc3)CC2)cc1	i
Cc1ccccc1C(CC(=O)Nc1cccc(-c2ccno2)c1)n1cccc1 (stereo unspecified)	i
CC(=O)NC1=NN(C(C)=O)C(c2ccccc2OCc2ccccc2Cl)S1 (stereo unspecified)	i
Cc1ccc(CNc2nc3ccccc3nc2NS(=O)(=O)c2ccc(F)cc2)cc1	i
CC(CCc1ccccc1)NC(=O)c1cccnc1Cl (stereo unspecified)	i
COCCNc1ncc(-c2ccc(F)cc2)c2c1OCC2	32µM*
COCCNc1ncnc2onc(-c3ccc(F)cc3)c12	i
SMILES	KDM5B inh
Cc1ccsc1-c1[nH]nc2ncc(-c3cn[nH]c3)nc12	32µM*
Cc1c(CN2CCCC(CNC(=O)c3cccc4ccccc34)C2)[nH]c2ccccc12 (stereo unspecified)	i
O=C(Cc1cccnc1)N1CCC(N2CC(OCC3CC3)C23CCCCC3)CC1 (stereo unspecified)	i
O=C1CC(c2noc(-c3cccc(F)c3)n2)CN1C1CCCCC1 (stereo unspecified)	i
CCc1ccc(C(CNC(=O)c2nn(C)c(=O)c3ccccc23)N(C)C)cc1 (stereo unspecified)	i
Cc1cc(C(=O)NCC2Cn3cccc3CN2Cc2ccccc2)n[nH]1 (stereo unspecified)	32µM*
COC(=O)c1cc(S(=O)(=O)N(C)CC(=O)Nc2ccc(Cl)cc2C)cn1C	i
CC(Nc1oc(COc2ccccc2Cl)nc1C#N)c1ccccc1 (stereo unspecified)	i
O=C(Cc1ccc(F)cc1)N1CCCCC12Cc1ccccc1NC2=O (stereo unspecified)	i
Cc1ccc(CNC(=O)Cn2c(C)cc3ccccc32)cc1	i
CCCCCNC(=O)c1ccncc1	i
CC1(C)CC(CN2CCC3(CC2)CC(=O)N(Cc2ccccc2)C3)CCO1 (stereo unspecified)	i
O=C(OC1CCCCC1=O)c1ncc(Cl)c(Cl)c1Cl (stereo unspecified)	i
CCc1ccc2[nH]c(C)c(CC(=O)O)c2c1	i
CC(CCc1ccccc1)NC(=O)c1ccc[n+]([O-])c1 (stereo unspecified)	i
CSc1ccc(-c2ccc3c(c2)C(=O)N2CCN(C(=O)C4CCCCC4)C[C@@H]2C(=O)N3)cc1	28µM*
CCC(C(=O)NCCn1ccn2nc(-c3ccc(OC)cc3)cc2c1=O)c1ccccc1 (stereo unspecified)	20µM*
CCOC(=O)c1ccc(NC(=O)N2Cc3[nH]cnc3C[C@H]2c2nc(-c3ccncc3)no2)cc1	i
COCCN1CCOc2nc(-c3ccc(C(=O)N(C)C)cc3)ncc2C1=O	i
COCCNc1cc(-c2noc([C@@H]3CCCN3Cc3ccccn3)n2)ccn1	32µM*
CCC(C)n1nnc2cc(S(=O)(=O)N3CCC(C(=O)NCc4ccc(OC)cc4)CC3)ccc21 (stereo unspecified)	i
CCCNC(=O)CN1CCN(Cc2nc3ccccc3o2)CC1	i
COCCNC(=O)c1nc(-c2cccc(C(F)(F)F)c2)c2ccccn12	16µM*
CN1CCN(C(=O)C2CCCN(C3CCN(c4cc(C#N)ccn4)CC3)C2)CC1 (stereo unspecified)	28µM*
C=CCNc1nc(C(=O)OCc2ccc(C#N)cc2F)cs1	i
SMILES	KDM5B inh
COc1cccc([C@H]2CN(C(=O)c3c(-c4ccccc4)noc3C)C[C@@H]2N)c1	i
O=C(Cn1cnc2cc(F)ccc2c1=O)N(Cc1cccs1)c1ccc2c(c1)OCCO2	i
COC(=O)C(C)NC(=O)c1ccc(COC(C)=O)cc1 (stereo unspecified)	i
O=C(c1cc[nH]c(=O)c1)N1C[C@@H](CO)[C@H](c2ccccn2)C1	22µM*
COC(=O)c1ccc2nc(CO[C@H]3CN(Cc4ccc(S(C)(=O)=O)cc4)C[C@H]3F)[nH]c2c1	i
CCNC(=O)N1CC[C@@H](CC(=O)O)[C@@H](CC2=NCCc3ccc(C)cc32)C1	i
CCc1noc(CC2CCOC3(CCN(S(=O)(=O)c4c(C)cc(C)cc4C)CC3)C2)n1 (stereo unspecified)	i
Cc1cc(C)n(C(C)CC(=O)Nc2ccc(C)c(F)c2)n1 (stereo unspecified)	i
CC(O)CNc1ccc(-c2nc(CCCc3ccccc3)no2)cn1 (stereo unspecified)	i
CCCCN(CC)Cc1c(C)[nH]c2ccc(Br)cc2c1=O	i
Cc1ccc(S(=O)(=O)N(CC(=O)N2CCc3ccccc3C2)Cc2cccc(C)c2)cc1	i
COc1cccc(N2C(=O)NC(=NC3CCCCC3)C23CCN(Cc2ccsc2)CC3)c1	i
O=C(NCc1nnc2ccc(-c3ccc(Cl)cc3)nn12)c1cc(F)ccc1Cl	16µM*
O=C(CCCc1ccccc1)NCC(=O)N1CCN(c2ccccn2)CC1	28µM*
CC(C)Cc1cc(C(=O)N2CCN(CCOc3ccccc3)CC2)on1	i
COc1ccc(-c2nc(C3CC3)nc3c2CCN(CC2CCCCC2)CC3)cc1	25µM*
CN1CCCCC1CCNC(=O)c1ccc(N2CCOCC2)nc1 (stereo unspecified)	i
O=c1ncn(Cc2ccccc2)c2ccc(-c3ccsc3)nc12	35µM*
Cc1ccccc1N1CCN(C(=O)c2cc3n(n2)CC(c2ccc(Cl)cc2)OC3)CC1 (stereo unspecified)	i
CS(=O)(=O)NC(=O)c1ccc(Cl)cc1F	i
COc1ccccc1CNC(=O)c1c(C)sc2ccn(Cc3ccc(F)cc3)c(=O)c12	i
CC(C)c1noc(-c2ccn3c(CNC(=O)c4ccoc4)nnc3c2)n1	28µM*
CCCn1c(=O)c2sc(N3CCCC3)nc2n(CC(=O)Nc2ccccc2OCC)c1=O	i
Cc1ccc(S(=O)(=O)N2CCN(C(=O)CNc3cccc(Cl)c3Cl)CC2)cc1	i
COc1cccc(-c2nc3cnccn3c2NCCC(=O)N2CCCC(C)C2)c1 (stereo unspecified)	28µM*
SMILES	KDM5B inh
Cc1cc(OCCN(C)C)c(C)c2c1CC[C@@H]([C@H](C)C(=O)NCc1ccccc1)C2	i
COc1ccc(-c2cn(C)c(=O)n3cc(CN4CCNC(=O)C4)nc23)cc1	28µM*
CCS(=O)(=O)N1CCc2cc(C(=O)CSc3ccc(F)c(F)c3)ccc21	i
COc1ccc(-c2ccc3c(n2)c(=O)ncn3Cc2ccccc2)cc1OC	i
COc1ccc(CNc2cc3c(cn2)CN(Cc2ccccc2)CCN3)cc1OC	i
O=C(Nc1cccc2cccnc12)c1cccc(S(=O)(=O)N2CCN(Cc3ccccc3)CC2)c1	i
Cc1ccccc1-c1nccc2c(=O)cc(N(C)C3CCOCC3)oc12	i
